Assay results taken from PubChem BioAssay (NCATS).
Inconclusive results are not listed. Values without a mark were called inactive. Active and inactive are the calls of the source. The call rests on the fitted dose curve; in most records, active means well fitted cell-killing curve with a large enough effect; inconclusive means small, poorly fitted or top-dose-only effect; inactive means flat fitted curve, though single readings scatter.

Assay: Cell Viability - NIH 3T3 (AID 541); further: nearly all actives have a fitted effect of over 25% in size;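 on activity change, negative = cytotoxicity: plate controls were DMSO alone for no effect and tamoxifen positive control for full effect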
Settings: NIH 3T3 cell viability, qHTS; activity change, negative = cytotoxicity: at 92.2 µM (top of the series)
From the text: NIH Chemical Genomics Center [NCGC]
NIH Molecular Libraries Screening Centers Network [MLSCN]
National Institutes of Environmental Health Sciences [NIEHS]
National Toxicology Program [NTP]
We have developed a 1536-well cell-based assay for quantitative high throughput screening (qHTS) against a number of cell lines to determine in vitro cytotoxicity of small molecules. This particular assay uses the NIH 3T3 fibroblast cell line which is established from NIH Swiss mouse embryo.
NCGC Assay Protocol Summary:
The CellTiter-Glo luminescent cell viability assay (Promega) is a homogeneous method to measure the number of viable cells in culture. The end point readout of this assay is based on quantitation of intracellular ATP, an indicator of metabolic activity, using the luciferase reaction. Luciferase catalyzes the oxidation of beetle Luciferin to oxyluciferin and light in the presence of ATP. The luminescent signal is proportional to amount of ATP present.
Using the CellTiter-Glo luminescent cell viability assay, the amount of cellular ATP was measured in the NIH 3T3 cell line with complete culture medium following compound treatment for 40 hours. The assay was performed in opaque white Kalypsys 1536-well plates. In the screen, tamoxifen and doxorubicin were used as positive controls. Library compounds were measured for their ability to cause acute toxicity in the cell line, as reflected by a decrease in intracellular ATP levels, in a concentration-dependent manner. […] AC50 values were determined from concentration-response data modeled with the standard Hill equation.
qHTS protocol for CellTiter Glo NIH 3T3 cellular assay
[Step] [Parameter] [Value] [Description]
1. Reagent; 5 uL; 1000 NIH 3T3 cells/well
2. Time; 5 hr; 37 °C incubation
4. Controls; 23 nL; Tamoxifen 0.34 uM to 100 uM & Doxorubicin 0.02 nM to 100 uM
5. Time; 40 hr; 37 °C incubation
6. Reagent; 5 uL; CellTiter Glo reagent
7. Time; 20 min; Room Temperature
8. Detection; Luminescence; Viewlux plate reader
Keywords: cell viability, cytotoxicity, NIH 3T3 cell line, luminescence, NTPHTS, NTPHTS_NCGC, NIEHS, EPA, DSSTox, MLSMR, MLSCN, NIH Roadmap, qHTS, NCGC
Potency means the concentration at half of the fitted maximal effect.

Row | SMILES | activity change, negative = cytotoxicity | Potency
1 | Cc1ccc(OP(=O)(Oc2ccc(C)cc2)Oc2ccc(C)cc2)cc1 | -18.1% | 
2 | O=S(=O)(Cl)c1ccccc1 | -155% (active) | 
3 | Cc1ccc(N)cc1N | -4% | 
4 | CCBr | -11.6% | 
5 | ClC(Br)Br | 8.51% | 
6 | c1ccc(N=NNc2ccccc2)cc1 | -17.1% | 
7 | O=C(O)c1cc(Cl)ccc1Cl | -6.17% | 
8 | BrC(Br)Br | -15.5% | 
9 | Cl/C=C\Cl | 0.835% | 
10 | O=[N+]([O-])c1cccc(CCl)c1 | -132% (active) | 
11 | N#CCCCCC#N | -10.6% | 
12 | [N-]=[N+]=[N-] | -23.5% | 
13 | c1ccoc1 | -0.235% | 
14 | Cc1ccc(N=C=O)cc1N=C=O | -6.31% | 
15 | CCOC(=O)C1OC1(C)c1ccccc1 (stereo not given) | -11.5% | 
16 | CCN(CC)CCO | -9.49% | 
17 | CCCCNC(=O)n1c(NC(=O)OC)nc2ccccc21 |  | 5.01 µM (active)
18 | Oc1ccc(Cl)c(Cl)c1Cl | -20.1% | 
19 | O=C(Cl)OCc1ccccc1 | 2.43% | 
20 | CCOC(=O)CC(SP(=O)(OC)OC)C(=O)OCC (stereo not given) | -1.15% | 

Row | SMILES | activity change, negative = cytotoxicity | Potency
21 | Cc1ccc(N)c(C)c1 | 11.5% | 
22 | CC(C)[C@]12CC(=O)[C@H](C)[C@H]1C2 | -9.55% | 
23 | ClCc1ccccn1 | -5.6% | 
24 | Nc1ccc(Cc2ccc(N)c(Cl)c2)cc1Cl | -27.4% | 
25 | Cl/C=C/CCl | -14.4% | 
26 | Cc1ccccc1[N+](=O)[O-] | -15.5% | 
27 | CCNCC | -6.57% | 
28 | Cc1cnc[nH]1 | -12.2% | 
29 | CCCCOCC1CO1 (stereo not given) | -12.9% | 
30 | CCOP(=O)(OCC)OCC | -0.518% | 
31 | CCCCC#N | -17.3% | 
32 | CC(C)[N+](=O)[O-] | -0.885% | 
33 | O=[N+]([O-])c1cccc2c([N+](=O)[O-])cccc12 | -24.8% | 
34 | CCCN(CCC)c1c([N+](=O)[O-])cc(C(F)(F)F)cc1[N+](=O)[O-] | -13.1% | 
35 | CCCCOC(=O)c1ccccc1N | -12.9% | 
36 | O=C(O)C(Br)Br | -21.7% | 
37 | CC(C)(COCC1CO1)COCC1CO1 (stereo not given) | -105% (active) | 
38 | ClCCOCOCCCl | -0.878% | 
39 | O=P(OCCCl)(OCCCl)OCCCl | -3.85% | 
40 | CC[N+](=O)[O-] | -6.98% | 
